Experimental findings from the supplement of paper PMC3334620 are described below.

The full ranking holds about 33,000 sequences; the median of “E-score (-0.5 to 0.5)” is about -0.035, and the highest 2% start at about 0.35. Many of the other results were omitted from the sample, so the highest values are more common in it than they were.

In this test the target is T1, Pdr3 (UniProt P33200).
T1 sequence: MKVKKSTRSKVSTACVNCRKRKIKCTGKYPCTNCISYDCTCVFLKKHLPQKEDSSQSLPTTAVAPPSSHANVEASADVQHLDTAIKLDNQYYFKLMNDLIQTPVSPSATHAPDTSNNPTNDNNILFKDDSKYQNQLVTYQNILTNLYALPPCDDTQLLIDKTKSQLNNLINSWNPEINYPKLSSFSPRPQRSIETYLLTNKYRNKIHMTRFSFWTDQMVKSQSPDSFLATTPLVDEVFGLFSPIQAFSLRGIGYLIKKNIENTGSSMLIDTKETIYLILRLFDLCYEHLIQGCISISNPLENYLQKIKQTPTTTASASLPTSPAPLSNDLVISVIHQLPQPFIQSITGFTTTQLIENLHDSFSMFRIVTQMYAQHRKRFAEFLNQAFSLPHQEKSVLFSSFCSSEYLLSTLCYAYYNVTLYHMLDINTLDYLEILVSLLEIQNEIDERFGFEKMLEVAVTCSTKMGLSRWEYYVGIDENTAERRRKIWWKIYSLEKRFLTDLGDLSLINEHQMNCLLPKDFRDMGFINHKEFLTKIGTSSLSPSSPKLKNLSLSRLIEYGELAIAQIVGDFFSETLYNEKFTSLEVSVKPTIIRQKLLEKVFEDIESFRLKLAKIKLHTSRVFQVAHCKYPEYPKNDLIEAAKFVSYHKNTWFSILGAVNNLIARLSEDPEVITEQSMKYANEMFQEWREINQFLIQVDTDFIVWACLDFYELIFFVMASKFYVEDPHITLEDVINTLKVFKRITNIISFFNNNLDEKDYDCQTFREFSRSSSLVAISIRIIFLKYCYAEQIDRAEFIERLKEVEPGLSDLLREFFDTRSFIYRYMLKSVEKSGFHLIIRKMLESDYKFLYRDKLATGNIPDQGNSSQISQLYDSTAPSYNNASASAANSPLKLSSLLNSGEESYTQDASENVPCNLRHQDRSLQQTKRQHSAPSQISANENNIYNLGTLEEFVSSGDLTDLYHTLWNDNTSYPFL
The test can be described thus: PBM E-score (8-mer binding enrichment) (E-score (-0.5 to 0.5)); higher = stronger / more preferred TF binding. The settings on record: protein concentration: 200 nM; construct: GST-full length. On the procedure:
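Universal 'all 10-mer' protein binding microarrays (Agilent AMADID 015681) probed with GST-tagged S. cerevisiae TFs (full-length or DBD) made by in vitro transcription/translation (PURExpress), about 100-200 nM. Bound TF was detected with fluorescent anti-GST. Each ungapped 8-mer (which stands for itself and its reverse complement) is scored by the PBM enrichment score (E-score), a modified Wilcoxon-Mann-Whitney statistic from -0.5 to +0.5, computed with the Universal PBM Analysis Suite. Scale: above 0.35 generally sequence-specific binding.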
With ACGCGGCG, the “PBM E-score” value was 0.209.
Next, TTCGGCAA: -0.0284; AGCCGGTG: 0.187.
Next, GTGGAATA: 0.122; AGGAAGAA: -0.186; ACTCCGAT: 0.203.
Regarding ATCCCCGG, the “PBM E-score” value is 0.386.
Consider AACGGACA, for which the “PBM E-score” value is 0.363.
Consider ATAACTGA, for which the “PBM E-score” value is 0.00191.
Next, CGGACCCC: 0.198; CCGCCGTC: 0.168; ATACCGGA: 0.303.
The result for GGAATGTA reads 0.339; that for AACCTCCG, 0.219; that for AAAGTCAT, -0.0971.
The result for GGTCCGGA reads 0.413.
In the case of AAGGAACA, the “PBM E-score” value was -0.129.
For the sequence AGAGCTCG, the “PBM E-score” value worked out at 0.0679.
In the case of CCCGGGAC, the “PBM E-score” value is 0.451.
The result for AGCCGGCG reads 0.372.
Turning to AAGGATCA, the “PBM E-score” value came out at -0.14.
With CGATCCCC, the “PBM E-score” value is 0.0699.
For AATTCGAA, the “PBM E-score” value worked out at -0.148.
Next, TAAGCGTA: -0.311; CGACCGAA: 0.0221; CCCCGGAA: 0.421.
Next, ATCCGGTA: 0.168.
The result for ATCCGGTG reads 0.35.
Consider AAGGTTGC, for which the “PBM E-score” value was -0.0716.
The result for AAAACTAC reads 0.179; that for CTGCGGTA, -0.0102; that for CATCCGCG, 0.359.
As to GGACAATA, the “PBM E-score” value turned out to be 0.28.
The result for CCCATCCC reads 0.133.
As to CCCTTCCC, the “PBM E-score” value worked out at 0.0658.
The result for CCCGGAGA reads 0.387; that for AGAAGGTA, -0.0743; that for GCTATTCA, 0.0956.
Next, CCGAATCC: 0.336; CTAAGAAG: -0.0671; CGGAAGCC: 0.416.
Turning to CCGGCTTC, the “PBM E-score” value came to 0.322.
In the case of GACGGAAA, the “PBM E-score” value stood at 0.43.
The result for AGATTCCC reads 0.198; that for CCGAACAG, 0.0662; that for CTTTCCGC, 0.384.
Take GCCAGTAC: the “PBM E-score” value was -0.0709.
Next, TTACGAAA: -0.0461; CCTGGAAG: -0.203.
Next, CCCGCCGA: 0.305; GCGGAGAC: 0.336; CATTCCAA: -0.102.
On to CGGACCCG, for which the “PBM E-score” value was found to be 0.392.
On to TCGGAGCA, for which the “PBM E-score” value was 0.28.
Next, AGCGGCGA: 0.197; GCAGAATA: -0.0373.
Next, CCGGACCC: 0.379.
Regarding AATGCCGG, the “PBM E-score” value is 0.308.
With ACTCCGAG, the “PBM E-score” value is 0.28.
As for CCCCACGA, the “PBM E-score” value is -0.0538.
The result for AGGATATC reads -0.0388; that for AACGGACC, 0.303; that for GGGAATAC, 0.162.
For the sequence AAAAATGG, the “PBM E-score” value was 0.0817.
Next, ACCAGCAA: 0.0732; CTAACAGA: -0.028; CCCACTCA: -0.108.
The result for GCGGAAGC reads 0.347; that for CTCGCCCA, -0.0292.
The result for TAAATTAA reads 0.0873.
As for AACTGTAG, the “PBM E-score” value was -0.124.
Next, GGGAACAC: 0.183; AACGAACT: -0.245; CGGATACC: 0.31.
In the case of CCGATCCA, the “PBM E-score” value is 0.155.
Next, CGCCGGTA: 0.13.
The result for GCCCAGAC reads -0.222; that for AAGTTCCG, 0.445; that for AGTGACTA, -0.132.
The result for GCACGGAA reads 0.451; that for GCAACGGC, 0.152; that for ATAACGGG, 0.0143.
Consider AATAGCGC, for which the “PBM E-score” value was 0.0976.
The result for CGAACGAA reads 0.0784.
The result for CAACCGCC reads 0.0754; that for ATCCGCCC, 0.251.
